Test results from PubChem BioAssay.
Active and inactive are the calls of the source.

Experiments:
[1] = test system: Wnt5a (protein binding on small-molecule microarray); assay: Wnt5a binders on small-molecule microarray, primary screen, biophysical, 635/667 nm fluorescence (AID 1142); details: 635 nm fluorescence, higher = more signal;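 also: fluorescence read at 667 nm with signal to noise per printed feature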
[2] = cell viability in Huh7 cells, primary screen, cytotoxicity control for HCV replication inhibitor project, CellTiter-Glo luminescence, basal, 48 h (AID 1143); details: Huh7 HCV replicon, higher = more signal, called active from +8 up or from −8 down;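 also: Huh7 hepatoma cells carrying a hepatitis C replication reporter with no stimulus; test concentration not given here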
[3] = CREB reporter modulators without forskolin, primary screen, cell-based, PC12, CRE-LacZ reporter, unstimulated (AID 1145); details: no forskolin, luminescence, 4.5 h, higher = more signal, called active from +8 up or from −8 down
[4] = CREB reporter modulators under forskolin, primary screen, cell-based, PC12, CRE-LacZ reporter, forskolin-stimulated (AID 1146); details: luminescence, 4.5 h, higher = more signal, called active from +8 up or from −8 down;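 also: PC12 cells with 6xCRE LacZ reporter stimulated by forskolin 10 µM; beta-galactosidase reporter signal reflecting CREB driven transcription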
[5] = target: Streptavidin (Streptomyces avidinii) (UniProt P22629); assay: streptavidin binders on small-molecule microarray, primary screen, artefact control for SMM compound annotation, biophysical, 635/667 nm fluorescence (AID 1147); details: streptavidin binding, higher = more signal;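 also: signal reflects streptavidin binding to arrayed compounds as a control protein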
Streptavidin (Streptomyces avidinii), sequence (P22629 whole entry, looked up): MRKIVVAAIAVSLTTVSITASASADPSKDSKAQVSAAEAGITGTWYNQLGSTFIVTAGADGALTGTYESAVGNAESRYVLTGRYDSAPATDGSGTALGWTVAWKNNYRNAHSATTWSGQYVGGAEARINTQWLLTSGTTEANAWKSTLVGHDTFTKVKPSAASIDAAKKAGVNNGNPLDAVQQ

[6] = small-molecule binders of probe aInhba, primary screen, biochemical, small-molecule microarray, 635/667 nm fluorescence (AID 1148); details: higher = more signal;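 also: score merges 667nm spot fluorescence with signal-to-noise for antibody binding to printed compounds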
Torsin-1A (Homo sapiens) [7] = target: Torsin-1A (Homo sapiens) (UniProt O14656); assay: torsin A binders from cell lysate, primary screen, small-molecule microarray, wild-type, 635/667 nm (AID 1149); details: COS7 hTOR1A-WT lysate, 635 nm fluorescence, higher = more signal
Torsin-1A (Homo sapiens), sequence (O14656 whole entry, looked up): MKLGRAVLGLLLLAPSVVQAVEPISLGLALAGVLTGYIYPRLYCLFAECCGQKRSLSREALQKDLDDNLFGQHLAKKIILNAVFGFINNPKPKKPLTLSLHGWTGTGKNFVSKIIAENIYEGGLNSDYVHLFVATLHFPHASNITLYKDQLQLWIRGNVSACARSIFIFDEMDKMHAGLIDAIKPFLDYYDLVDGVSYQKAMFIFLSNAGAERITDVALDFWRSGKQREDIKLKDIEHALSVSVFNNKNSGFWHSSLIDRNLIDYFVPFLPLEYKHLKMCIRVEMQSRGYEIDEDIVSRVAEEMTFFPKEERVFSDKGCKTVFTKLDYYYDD

Torsin-1A (Homo sapiens) [8] = target: Torsin-1A (Homo sapiens) (UniProt O14656); assay: small-molecule binders of mutant TOR1A in lysate, primary screen, cell lysate, small-molecule microarray, COS7 lysate, 635/667 nm fluorescence (AID 1150); details: COS7 hTOR1A mutant lysate, 635 nm fluorescence, higher = more signal;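 also: score pools 667 nm emission and signal to noise measuring lysate protein binding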
[9] = test system: Sonic hedgehog protein (Shh); assay: small-molecule binders of Shh protein, primary screen, biochemical, small-molecule microarray, 635/667 nm fluorescence (AID 1151); details: small-molecule microarray binding, 635 nm fluorescence; higher = more signal;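 also: Shh protein binding to compounds spotted on small-molecule microarray slides; score combines spot fluorescence intensity with signal-to-noise across triplicate slides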
[10] = E. coli DRC41 culture turbidity changes, primary screen, E. coli filamentation inducer project, strain DRC41, OD650, 48 h (AID 1152);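 also: E. coli MC1000 strain DRC41 lacking acrAB efflux pump and sulA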; details: E. coli DRC41 (acrAB sulA), higher = more signal, called active from +8 up or from −8 down
[11] = small-molecule binders of probe aLefty1, primary screen, biochemical, small-molecule microarray, 635/667 nm fluorescence (AID 1153); details: higher = more signal;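 also: score merges spot fluorescence with signal-to-noise ratio from the scanned slide images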
[12] = PSAC antagonists in infected red cells, primary screen, cell-based, P. falciparum Indochina, OD700, 1 h (AID 1154); details: P. falciparum Indochina infected RBC osmotic lysis, higher = more signal, called active from +8 up or from −8 down
[13] = PSAC antagonists in infected red cells, primary screen, cell-based, P. falciparum Indochina, OD700, 2 h (AID 1155);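 also: lysis reports solute entry through the parasite surface anion channel PSAC; channel blockers reduce lysis of infected cells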; details: P. falciparum Indochina infected erythrocytes, osmotic lysis OD700; higher = more signal, called active from +8 up or from −8 down
[14] = osmotic lysis modulators in infected erythrocytes, primary screen, PSAC antagonist project, cell-based, P. falciparum Indochina, OD700, 3 h (AID 1156); details: higher = more signal, called active from +8 up or from −8 down
[15] = PSAC antagonists in infected red cells, primary screen, cell-based, P. falciparum Indochina, OD700, 18 h (AID 1157); details: P. falciparum Indochina infected erythrocytes, osmotic lysis OD700, 18 h; higher = more signal, called active from +8 up or from −8 down
[16] = modulators of S6 phosphorylation in cells, primary screen, cell-based, A549, cytoblot, luminescence, serum-stimulated (AID 1158); details: A549 phospho-S6 cytoblot, 5 h, higher = more signal;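 also: serum-stimulated A549 lung adenocarcinoma cells; signal is phosphorylated S6 detected by cytoblot immunostaining with HRP secondary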
[17] = target: NADPH oxidase 2 (Homo sapiens) (UniProt P04839); assay: NOX2-dependent H2O2 signal modulators, primary screen, NOX inhibitor project, cell-based, HEK293-NOX2, PMA-stimulated, Amplex Red fluorescence (AID 1159); details: 45 min, higher = more signal, called active from +8 up or from −8 down; also: test concentration not given here
NADPH oxidase 2 (Homo sapiens), sequence (P04839 whole entry, looked up): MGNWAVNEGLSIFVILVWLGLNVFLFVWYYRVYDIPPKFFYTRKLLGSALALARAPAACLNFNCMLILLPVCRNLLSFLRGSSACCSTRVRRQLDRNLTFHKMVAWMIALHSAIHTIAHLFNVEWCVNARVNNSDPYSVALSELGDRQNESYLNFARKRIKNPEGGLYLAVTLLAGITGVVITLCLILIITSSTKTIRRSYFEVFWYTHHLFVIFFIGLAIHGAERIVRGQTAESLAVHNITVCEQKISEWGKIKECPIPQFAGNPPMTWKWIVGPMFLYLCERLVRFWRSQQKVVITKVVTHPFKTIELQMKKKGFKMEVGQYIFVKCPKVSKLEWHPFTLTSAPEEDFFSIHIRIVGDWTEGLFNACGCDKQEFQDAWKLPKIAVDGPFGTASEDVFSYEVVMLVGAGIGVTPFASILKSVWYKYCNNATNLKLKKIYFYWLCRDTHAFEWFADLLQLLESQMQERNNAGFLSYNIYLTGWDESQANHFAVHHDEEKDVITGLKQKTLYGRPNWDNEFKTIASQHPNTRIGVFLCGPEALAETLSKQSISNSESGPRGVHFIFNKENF

[18] = target: NADPH oxidase 4 (Homo sapiens) (UniProt Q9NPH5); assay: NOX4-dependent H2O2 signal modulators, primary screen, NOX inhibitor project, cell-based, HEK293-NOX4, tetracycline-induced, Amplex Red fluorescence (AID 1160); details: 45 min, higher = more signal, called active from +8 up or from −8 down
NADPH oxidase 4 (Homo sapiens), sequence (Q9NPH5 whole entry, looked up): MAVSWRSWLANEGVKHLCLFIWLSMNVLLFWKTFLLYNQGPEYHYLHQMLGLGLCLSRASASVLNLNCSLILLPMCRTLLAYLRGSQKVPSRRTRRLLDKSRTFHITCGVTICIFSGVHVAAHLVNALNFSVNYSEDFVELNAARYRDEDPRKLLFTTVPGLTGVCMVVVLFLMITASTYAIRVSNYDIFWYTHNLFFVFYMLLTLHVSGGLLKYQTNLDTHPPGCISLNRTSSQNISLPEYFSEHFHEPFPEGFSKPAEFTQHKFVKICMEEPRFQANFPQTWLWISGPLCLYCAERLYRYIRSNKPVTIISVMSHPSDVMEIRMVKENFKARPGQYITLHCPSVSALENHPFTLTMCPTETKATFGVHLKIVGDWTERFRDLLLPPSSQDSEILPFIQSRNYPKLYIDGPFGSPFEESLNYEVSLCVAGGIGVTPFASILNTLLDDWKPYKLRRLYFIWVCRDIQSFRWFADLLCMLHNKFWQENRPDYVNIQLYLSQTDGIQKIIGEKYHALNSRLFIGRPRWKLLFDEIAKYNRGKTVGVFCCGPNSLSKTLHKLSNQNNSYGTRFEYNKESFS

[19] = target: NADPH oxidase 5 (Homo sapiens) (UniProt Q96PH1); assay: NOX5-dependent H2O2 signal modulators, primary screen, NOX inhibitor project, cell-based, HEK293-NOX5, Amplex Red fluorescence (AID 1161); details: HEK293-NOX5, ionomycin, 45 min, higher = more signal
NADPH oxidase 5 (Homo sapiens), sequence (Q96PH1 whole entry, looked up): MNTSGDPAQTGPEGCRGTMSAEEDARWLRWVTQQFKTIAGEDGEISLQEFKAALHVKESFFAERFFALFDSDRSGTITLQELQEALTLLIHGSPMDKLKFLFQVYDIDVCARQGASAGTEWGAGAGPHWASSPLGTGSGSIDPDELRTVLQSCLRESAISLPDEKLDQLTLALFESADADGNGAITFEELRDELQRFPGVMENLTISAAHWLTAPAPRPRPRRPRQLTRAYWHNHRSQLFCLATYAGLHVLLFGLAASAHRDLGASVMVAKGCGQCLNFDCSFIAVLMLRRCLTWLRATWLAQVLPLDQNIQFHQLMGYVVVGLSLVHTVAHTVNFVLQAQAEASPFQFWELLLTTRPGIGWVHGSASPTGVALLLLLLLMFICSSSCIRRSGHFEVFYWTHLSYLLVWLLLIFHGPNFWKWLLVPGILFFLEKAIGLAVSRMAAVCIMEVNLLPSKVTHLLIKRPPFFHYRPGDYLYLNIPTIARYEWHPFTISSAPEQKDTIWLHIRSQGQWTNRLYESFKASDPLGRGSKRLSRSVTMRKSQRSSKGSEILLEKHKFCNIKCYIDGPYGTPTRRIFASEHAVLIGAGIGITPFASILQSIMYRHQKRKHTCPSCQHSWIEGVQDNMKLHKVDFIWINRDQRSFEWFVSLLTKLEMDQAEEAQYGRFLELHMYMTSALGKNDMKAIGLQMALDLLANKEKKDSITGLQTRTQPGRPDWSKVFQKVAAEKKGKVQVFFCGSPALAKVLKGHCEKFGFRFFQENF

[20] = A549 cell viability effects, profiling panel, calcein-AM fluorescence, 48 h, basal (AID 1162); details: higher = more signal; also: test concentration not given here

| Compound | composite z-score [1] | z-score [2] | z-score [3] | z-score [4] | composite z-score [5] | composite z-score [6] | composite z-score (Torsin-1A (Homo sapiens) [7]) | composite z-score (Torsin-1A (Homo sapiens) [8]) | composite z-score [9] | z-score [10] | composite z-score [11] | z-score [12] | z-score [13] | z-score [14] | z-score [15] | z-score [16] | z-score [17] | z-score [18] | z-score [19] | z-score [20] |
| --- | --- | --- | --- | --- | --- | --- | --- | --- | --- | --- | --- | --- | --- | --- | --- | --- | --- | --- | --- | --- |
| Cc1ccc(N2C(=O)c3ccccc3[C@](C)(C(=O)NCC(F)(F)F)[C@@H]2c2ccc(CO)cc2)nc1 | -0.318 | -1.01 (inactive) | 0.234 (inactive) | -1.31 (inactive) | -0.763 | -0.179 | -1.08 | -0.727 | -1.46 | 1.49 (inactive) | -0.147 | 0.57 (inactive) | 0.253 (inactive) | -0.317 (inactive) | 0.127 (inactive) | 0.654 | -0.103 (inactive) | -1.56 (inactive) | 1.22 | 0.708 |
| C=CCC(OC(C)=O)[C@@H]1[C@@H](N(Cc2ccc(-c3cccc(C(F)(F)F)c3)o2)C(=O)c2ccc(-c3ccccc3)cc2)c2cc(OCCCO)ccc2N1C(=O)Cc1ccc(OC)cc1 (stereo not given in full) | 0.0578 | -1.84 (inactive) | 1.38 (inactive) | -0.0892 (inactive) | -0.152 | -0.273 | -0.267 | 0.0992 | 0.214 | 1.73 (inactive) | -0.0501 | 0.963 (inactive) | 0.485 (inactive) | 0.218 (inactive) | -0.0843 (inactive) | 0.509 | 0.964 (inactive) | 1.06 (inactive) | 2.21 | 0.161 |
| CC(C)(C)OC(=O)CC[C@@]1(C(=O)NCc2ccccc2)N=C(c2ccc(OCCCO)cc2)O[C@@H]1c1ccccc1CN=[N+]=[N-] | 1.14 | -5.23 (inactive) | 1.46 (inactive) | -1.42 (inactive) | 1.17 | 0.156 | 0.807 | 0.312 | 0.285 | 2.4 (inactive) | -0.14 | 26.3 (active) | 16.7 (active) | -0.187 (inactive) | 0.712 (inactive) | 2.07 | -0.046 (inactive) | -0.0643 (inactive) | -1.35 | 1.09 |
